Bioassay records: PubChem BioAssay, National Center for Advancing Translational Sciences (NCATS)
ELG1 genotox = genotoxicity induction in ELG1-luciferase HEK293T cells. HEK293T ELG1-luciferase reporter, luminescence, 16 h. Potency, µM (titrated, usually from 46 µM), inactives show top-dose activity change, positive = activation, usual class: activators. 330,000 tested, 1.3% active; note: % of control where 0% means no effect; nearly all actives have a fitted effect of over 60% in size
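HEK293T cells expressing luciferase-tagged ELG1 were treated with compound or DMSO for 16 hr at 37°C. Luciferase activity was then read after 30 min with ONE-Glo at room temperature; rising signal flags genetic stress.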
NPC1 promoter act = activators of NPC1 promoter; 320,000 tested, 2.4% active; Potency, µM (doses to about 9.22 µM), inactives show at the top dose activation, most hits filed as activators; Huh7 NPC1 promoter luciferase reporter, 24 h; note: % of control where 0% means no effect; nearly all actives have a fitted effect of over 60% in size
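Stably transfected Huh7 (NPC1 promoter→luciferase), 1500 cells/well in Opti-MEM + 10% FBS, 2 h settle, then compound 24 h at 37 °C. Luminescence after 10 min with Amplite reagent.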
SMN2 splice up = enhancers of SMN2 splice variant expression. HEK293 SMN2-luciferase splicing reporter, luminescence, 30-36 h. Potency, µM (highest dose often 46.1 µM), for inactives: top-dose activity change, positive = activation, most hits filed as activators. 210,000 tested, 2.8% active. AID 1458; note: % of control where 0% means no effect; nearly all actives have a fitted effect of over 55% in size
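HEK293 cells carry an SMN2 […]–luciferase reporter in which exon 7 inclusion puts luciferase in frame. Cells were plated 10-12 h before compound addition, then incubated 30-36 h at 37C. ONE-Glo luminescence was read; sodium butyrate at 4.5 mM final served as control.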
FLuc modulator = inhibits or activates purified firefly luciferase, miR-21 counter-screen; P08659; Potency, µM (titrated, usually from 57.5 µM), inactives show at the top dose activity change, negative = inhibition, actives largely listed as inhibitors; AID 588342; 360,000 tested, 6.9% active; purified FLuc, Km substrates, luminescence inhibition;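 note: plate controls were vehicle for no effect and reference inhibitor for full effect; nearly all actives have a fitted effect of over 55% in size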
Target sequence (P08659 whole entry, looked up): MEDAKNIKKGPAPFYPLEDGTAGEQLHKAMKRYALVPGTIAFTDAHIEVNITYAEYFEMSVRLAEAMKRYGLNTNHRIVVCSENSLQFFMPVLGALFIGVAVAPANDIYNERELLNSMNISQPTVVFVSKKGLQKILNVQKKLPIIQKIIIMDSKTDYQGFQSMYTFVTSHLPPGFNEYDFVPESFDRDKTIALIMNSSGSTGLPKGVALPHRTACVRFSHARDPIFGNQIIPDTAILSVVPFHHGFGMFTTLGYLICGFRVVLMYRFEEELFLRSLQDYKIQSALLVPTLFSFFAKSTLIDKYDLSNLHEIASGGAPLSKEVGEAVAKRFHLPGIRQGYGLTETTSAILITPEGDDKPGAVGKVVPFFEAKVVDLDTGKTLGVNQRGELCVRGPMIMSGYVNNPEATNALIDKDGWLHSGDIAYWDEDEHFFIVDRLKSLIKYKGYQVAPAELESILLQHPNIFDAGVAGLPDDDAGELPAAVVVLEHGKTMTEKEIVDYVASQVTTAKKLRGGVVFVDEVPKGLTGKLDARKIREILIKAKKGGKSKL
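Purified P. pyralis luciferase, 10 nM final, with Km-level 10 uM D-luciferin and 10 uM ATP in 50 mM Tris acetate pH 7.5, 10 mM Mg acetate, 0.01% Tween-20, 0.05% BSA; 6-point qHTS titration about 60 µM downward; luminescence read.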
Rab9 promoter act = activates the Rab9 promoter | Potency, µM (doses to about 9.22 µM), for the others: at the highest dose activation, negative = inhibition, usual class: activators | 320,000 tested, 2.8% active | Huh7 Rab9 promoter-luciferase reporter, luminescence, 24 h; note: % of control where 0% means no effect; nearly all actives have a fitted effect of over 60% in size
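Luminescence from Amplite-detected luciferase (10 minutes, ambient) reports Rab9 promoter activation. Before that, stable Rab9-luciferase Huh7 cells (1500/well, reduced-serum OP-MEM I plus 10% FBS) were exposed to compound for 24 hours at 37C.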
ELG1 repair inh = blocks ELG1-dependent DNA repair in HEK293T cells; HEK293T ELG1-luciferase reporter, luminescence, 16 h; DNA damage induced by 5-fluorouridine; Potency, µM (doses to about 46.1 µM), for inactives: at the top dose activity change, negative = inhibition, actives largely listed as inhibitors; 330,000 tested, 2.3% active; AID 504467; note: % is set by controls: 0 for no effect and ±100 for the full control effect; nearly all actives have a fitted effect of over 55% in size
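Cells (2,000 per well) received 5-fluorouridine plus test compound or DMSO and were incubated 16 hr at 37 °C, 5% CO2. Luciferase activity was read by luminescence 30 min after ONE-Glo addition; signal suppression marked inhibition of damage-induced ELG1 function.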
An asterisk follows results filed as active; ? = inconclusive; nt = no result shown; [ ] = another dose, or the depositor's remark. This is a sample that favours compounds with a hit; in the whole collection about 9.4% have one here. Calls come from the whole dose curve; as a rule, active = well fitted curve in the direction sought with a large enough effect; inconclusive = small, poorly fitted or top-dose-only effect, or another doubt; inactive = no such curve, though single readings can be large; an effect the other way counts as inactive or inconclusive. Potency is the fitted concentration of half-maximal effect.

SMILES	ELG1 genotox	NPC1 promoter act	SMN2 splice up	FLuc modulator	Rab9 promoter act	ELG1 repair inh
Cc1sc2c(c1C)C(=O)NC(c1ccccc1F)N2 (stereo not drawn)	?	27.4%	nt	16.9µM*	?	?
Cc1ccc(C(=O)Nc2nc(=O)n(C(=O)c3ccccc3Cl)s2)cc1	?	?	?	5.36µM*	3.16µM*	?
CN(C)c1ccc(/C=N/NC(=O)CNC(=O)c2ccco2)cc1	7.0%	0.8%	-46.2%	?	-1.9%	5.4%
COc1ccccc1OCC(=O)NCCSCc1ccccc1Cl	1.5%	2.6%	19.3%	-15.4%	-0.2%	16.7%
CC(=O)Nc1cccc(/C(C)=N/NC(=O)c2ccc(Cl)cc2Cl)c1	-0.6%	2.7%	-26.4%	19µM*	-6.0%	?
CN(C(=O)c1ccc2c(c1)SC1=NS(=O)(=O)CCN12)C(c1ccccc1)c1ccccc1	-5.2%	-2.0%	11.1%	2.9%	-13.2%	25.9µM*
Cc1nc2ccccc2n1CCCOc1ccccc1	13.8%	12.1%	-26.0%	10.7µM*	17.0%	?
Cc1cccc(-n2c(SCC(=O)Nc3ccccc3C)nc3c(oc4ccccc43)c2=O)c1	nt	nt	-0.7%	-1.9%	nt	nt
Cc1ccc(NC(=O)c2ccc(Br)o2)cc1S(=O)(=O)N(C)C	4.3%	?	?	13.5µM*	?	?
CCn1cc2nc(SCC(=O)Nc3ccc(C)cc3)n(Cc3ccc(C)cc3)c(=O)c2n1	nt	nt	nt	2.0%	nt	nt
CC(=O)c1c(C)[nH]c(C(=O)NCCc2ccccc2)c1C	?	2.51µM*	11.2µM*	10.7µM*	1.26µM*	?
Cc1ccc(C)c(NC(=O)CSc2cn(CC(=O)N3CCCC3)c3ccccc23)c1	nt	nt	nt	-9.7%	nt	nt
CCC(C)Cn1c(COc2ccc(OC)cc2)nc2ccccc21 (stereo not drawn)	nt	nt	-30.2%	?	nt	nt
COc1cc(-c2noc(-c3ccc(NCc4ccccc4)c([N+](=O)[O-])c3)n2)cc(OC)c1OC	nt	nt	nt	15.1µM*	nt	nt
Cc1cc(/C=N/Nc2nc(N)ncc2[N+](=O)[O-])c(C)n1-c1cccc(C(F)(F)F)c1	?	0.891µM*	nt	1.51µM*	0.447µM*	?
Cc1ccc(C)c(C(=O)Nc2nc3ccccc3[nH]2)c1	-5.7%	27.1%	nt	-5.2%	27.3%	?
Clc1ccc(-c2cn3cc(Cc4ccccc4)sc3n2)cc1	nt	nt	5.62µM*	0.239µM*	nt	nt
O=C(c1ccco1)N1CCN(C(c2ccccn2)c2nnnn2C2CCCC2)CC1 (stereo not drawn)	?	?	12.6µM*	15.1µM*	?	?
Cc1cccc(C(=O)NCC(=O)OCC(=O)c2cc(C)n(CC3CCCO3)c2C)c1 (stereo not drawn)	?	15.1%	7.8%	21.3µM*	21.6%	?
Cc1oc(C(C)(C)C)cc1C(=O)Nc1cccc(C(=O)O)c1	?	0.708µM*	?	12µM*	3.16µM*	?
CC(=O)Nc1cccc(NC(=O)C(F)(F)F)c1	-0.3%	5.9%	0.7%	-3.2%	-1.1%	0.1%
O=C(COc1ccccc1-c1nnc(-c2ccccc2)o1)Nc1ccc(Br)cc1F	nt	nt	nt	4.78µM*	nt	nt
CCCCOc1cccc(C(=O)Nc2cccc(-c3nc4ncccc4o3)c2C)c1	nt	nt	-34.2%	?	nt	nt
O=C(Cc1c(O)c2ccccc2[nH]c1=O)NC1CCCCCC1	5.8%	-1.5%	-10.4%	-5.9%	7.5%	11.7%
CC(C)(C)OC(=O)N1CCC(c2nnc(SCc3cccc(Cl)c3)o2)CC1	nt	nt	-44.6%	-9.3%	nt	nt
C#C[C@]1(O)CC[C@H]2C3CCC4=Cc5oncc5CC4(C)C3CCC21C (stereo partly drawn)	nt	nt	-8.3%	nt	nt	nt
Cc1ccc(N2CC(NC(=O)c3ccc(S(=O)(=O)N4CCCC4)cc3)CC2=O)cc1C (stereo not drawn)	nt	nt	nt	-4.4%	nt	nt
N#Cc1c(NCCN)nc(NCc2ccccc2)c2c1CCN(Cc1ccccc1)C2	-23.7%	10.2%	nt	-3.7%	-1.8%	13µM*
